The source of these data is PubChem BioAssay AID1321 (The Scripps Research Institute Molecular Screening Center, 2008).

Among all 220,000 compounds or so, about 2,600 (1.2%) were called active. The entries come from a sample that favours actives as a whole. Values without a mark were called inactive.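 How the source made its calls: active means activation above the mean of all tested compounds plus 3 SD, set per screening run (cut at about 8.8% in these data); inactive means the rest.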

In the experiment the target is Wee1-like protein kinase (Homo sapiens) (UniProt P30291). The experiment can be described thus: compounds stabilizing Wee1-luciferase fusion – cell-based, HeLa, Wee1K328M-luciferase, luminescence, primary screen (AID 1321).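 Further: cells exposed to compound for 20 h before luminescence read; 0% = DMSO alone and 100% = MG132 at 30 µM.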 The conditions noted are these: HeLa Luc-Wee1K328M stability, at 5 µM, hits give high values, 100% = proteasome inhibitor MG132 effect.
As to `CSCCC(NS(=O)(=O)c1ccc2c(c1)oc(=O)n2C)C(=O)NCc1ccccc1` (centres undefined), the reporter increase is 5.59%. As for `COc1ccc(N2CCN(C(c3cc4ccc(C)cc4[nH]c3=O)c3nnnn3C3CCCC3)CC2)cc1` (centres undefined), the reporter increase was 0.68%. The result for `Cn1nnnc1SCC(=O)N1CCN(Cc2ccccc2)CC1` reads 1.62%; that for `Cc1ccc(C(=O)Nc2cccc3ncccc23)cc1[N+](=O)[O-]`, 54.1% (active). The result for `CCOC(=O)c1ccc(NC(=O)Cn2cnc3cc(C)c(C)cc32)cc1` reads -1.24%; that for `S=c1[nH]nc(-c2cccs2)n1/N=C/c1cccs1`, -2.19%; that for `COCCCNC(=O)c1c(F)c(F)c(F)c(F)c1F`, 9.02% (active). Turning to `CSc1nnnn1-c1c(C)cc(C)cc1C`, the reporter increase was -0.91%. In the case of `O=C1/C(=C/c2coc3ccc(O)cc3c2=O)SC(=S)N1c1ccccc1`, the reporter increase is -0.03%.

On to `COc1ccc(N2CCN(c3ccc([N+](=O)[O-])nc3)CC2)cc1`, for which the reporter increase was 2.25%.

With `Cc1ccccc1NC(=S)NNC(=O)c1cccc(Br)c1`, the reporter increase was -1.44%. `O=C(/C=C/Nc1ccc(S(=O)(=O)Nc2cnc3ccccc3n2)cc1)c1cccnc1`: the reporter increase is -0.5%. Take `CC(=O)Nc1ccc(OCC(=O)NCc2ccc(C)cc2)cc1`: the reporter increase is -0.21%. For the compound `COc1ccccc1NC(=O)c1ccc(C)s1`, the reporter increase was -0.54%. As to `CCN(CC(=O)Nc1cccc(S(N)(=O)=O)c1)Cc1nc2ccccc2c(=O)[nH]1`, the reporter increase is -3.31%. The result for `COc1ccc(NC(=O)COC(=O)CNC(=O)C2CCCCC2)cc1` reads 11.6% (active); that for `Cc1ccc(F)cc1NC(=O)N1CCCN(c2ccc(C(F)(F)F)cn2)CC1`, -2.91%. The result for `Nc1ccc(C(=O)OCC(=O)NC2CCS(=O)(=O)C2)cc1[N+](=O)[O-]` (centres undefined) reads -1.54%.

Take `Cc1nnc(C)c2c(C)n(N)c(C)c12`: the reporter increase was 3.05%. `COc1ccc(CCN2C(=O)CC(N3CCC(C(N)=O)CC3)C2=O)cc1OC` (centres undefined): the reporter increase was -3%. As to `Cc1cc(C(F)(F)F)c(C#N)c(SCC(=O)NC2CC2)n1`, the reporter increase was -3.28%. In the case of `CCN1/C(=C/C(=S)Nc2ccccc2)Sc2ccccc21`, the reporter increase is 11.6% (active).

As to `COc1ccc(N=Nc2ccc(O)c(P(=O)(c3ccccc3)c3ccccc3)c2)cc1`, the reporter increase was 2.24%.

Turning to `O=S(=O)(Nc1ccc(Cl)cn1)c1cnc(Cl)c(Br)c1`, the reporter increase is -0.3%. For the compound `OC(c1ccccc1)C(CN1CCOCC1)c1ccccc1` (centres undefined), the reporter increase is 0.23%. For the compound `CCC1(C)Cc2c(sc3nc(SC)[nH]c(=O)c23)CO1` (centres undefined), the reporter increase is -2.99%. Turning to `O=C(N/N=C/c1ccc2c(c1)OCO2)C(=O)N1CCCC1`, the reporter increase is 2.71%. The result for `COc1ccc(-c2cc(C(=O)NCCCn3ccnc3)no2)cc1` reads -0.75%; that for `Cc1cc(C)nc(S/C=C/C(=O)c2ccccc2)n1`, 1.73%.

For `NNC(=O)C1CCCn2c1nc1sc3c(c1c2=O)CCCC3` (centres undefined), the reporter increase is -0.79%.

Consider `Oc1ccccc1/C=N/n1c(-c2cccs2)n[nH]c1=S`, for which the reporter increase was -3.64%.

Turning to `O=C(Cc1ccc(F)cc1)NC1CCCC1`, the reporter increase was -1.42%. Turning to `O=c1c(/C=N/O)coc2ccc(Cl)cc12`, the reporter increase was 13.3% (active).

Consider `CCOC(=O)c1ccc(NC(=O)C2CC(=O)Nc3nc4ccccc4n32)cc1` (centres undefined), for which the reporter increase was -0.26%.

For the compound `CC(=O)Nc1ccc(S(=O)(=O)Nc2nc(-c3ccc(C(C)(C)C)cc3)cs2)cc1`, the reporter increase was 3.64%. The result for `O=C(CNCc1ccco1)Nc1cc(S(=O)(=O)N2CCOCC2)ccc1N1CCCC1` reads -2.01%; that for `CCN(CC)C(=O)c1sc2nc(-c3ccccc3)ccc2c1N`, 15.4% (active); that for `O=C(CSc1ccc(/C=N/NC(=O)c2cccc(F)c2)o1)Nc1ccccc1`, 9.46% (active).

`Cc1ccc(NC(=O)CC(=O)Nc2ccc(C)cc2)cc1`: the reporter increase was 1.54%. As for `Cc1cccc2c(=O)n3c(nc12)CCCCC3`, the reporter increase is -0.11%. Turning to `Cc1cc(C)cc(NS(=O)(=O)c2ccc(F)cc2)c1`, the reporter increase was -2.79%.

Consider `Cc1ccc(-c2c[n+](=O)c3c(n2[O-])CCC3)cc1`, for which the reporter increase is -1.07%.

Turning to `CC(Sc1nnnn1C1CCCCC1)C(=O)O` (centres undefined), the reporter increase was -1.64%.

For the compound `Cc1ccc(NC(=S)N2CCCC(c3ccccc3)=N2)cc1`, the reporter increase is -4.54%. For the compound `CC(=O)Nc1ccc(-c2csc(NC=C3C(=O)OC(C)(C)OC3=O)n2)cc1`, the reporter increase is 0.77%.

On to `CC(C)(C)NC(=O)CN(C(=O)c1ccc(Cl)nc1)c1cccc2ccccc12`, for which the reporter increase is -1.92%. Consider `COc1ccc(CC(=O)N/N=C(\C)c2ccccn2)cc1`, for which the reporter increase was 3.82%. With `O=C(/C=C/c1ccccc1Cl)Nc1ccc(S(=O)(=O)Nc2ncccn2)cc1`, the reporter increase is -1.98%. For the compound `Cc1ccccc1N(C(=O)Cc1cccs1)C(C(=O)NC1CCCCC1)c1cn(C)nc1C` (centres undefined), the reporter increase is 12.1% (active).

`Cc1onc(NC(=O)c2ccc([N+](=O)[O-])o2)c1Br`: the reporter increase was 0.61%. For the compound `Cc1ccc(NC(=O)CN2CCc3ccccc3C2)cc1`, the reporter increase is 12.7% (active).

As for `Cn1nc(C(C)(C)C)c(NC(=O)c2sccc2Cl)c1C(C)(C)C`, the reporter increase is 1.43%. The result for `Cn1c(=O)c2c(nc(N3CCCCCC3)n2CC(=O)c2ccc(Br)cc2)n(C)c1=O` reads -1.77%; that for `Nc1[nH][nH]c(=O)c1N=Nc1ccc2c(c1)OCO2`, 9.03% (active). For `NC(=O)Cc1ccc2c(c1)[nH]c1ccccc12`, the reporter increase was 0.52%. Turning to `O=C(Nc1nc2ccccc2s1)c1ccc2c(c1)OCO2`, the reporter increase is -1.51%. With `Clc1ccc(C[n+]2cc(-c3ccccc3)n3c2CCC3)cc1`, the reporter increase was -0.29%. Take `O=C(c1[nH]ncc1-c1ccc(Cl)cc1)C1CO1` (centres undefined): the reporter increase is -0.11%. Regarding `OCC1(Cc2ccccc2)CCN(Cc2cc3ccccc3o2)CC1`, the reporter increase was -0.66%. With `CCOc1cc2c(Cl)ncnc2c(OCC)c1OCC`, the reporter increase is -3.14%. In the case of `Cc1nc(-c2ccccc2)sc1-c1nnc(C2CC2)o1`, the reporter increase is -1.78%. The result for `CC(NS(=O)(=O)c1ccccc1)c1n[nH]c(=S)n1-c1ccccc1` (centres undefined) reads 0.56%; that for `Cc1ccc(N2CCN(S(=O)(=O)N(C)C)CC2)cc1Cl`, 13.4% (active). Turning to `CCc1ccccc1NC(=O)CSc1nnc(CCNC(=O)OC(C)(C)C)o1`, the reporter increase is 5.87%.
